From PubChem
This is a sample that favours compounds with a hit; in the whole collection about 10% have one here.
Lmaj promast: Leishmania major promastigote growth inhibition; inhibition, % at 10 µM; Leishmania major promastigotes, resazurin fluorescence viability; actives 9% (n = 200,000); in the data active means inhibition above about 50%;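 further: promastigotes grown with compound for 44 hours at 28 °C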
INS promoter inh: TRM-6 insulin promoter activity inhibition; TRM-6 cells (human fetal islet line), insulin promoter-eGFP reporter, imaging; reporter expression induced with tamoxifen; inhibition, % at 2 µM; actives 0.9% (n = 130,000); AID 1273;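 active means inhibition above the mean plus 3 SD, with well images judged a real hit on visual review, cut at about 60% in these data, passing the limit was not always enough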
bCat KO growth: beta-catenin-lacking colon tumor cell growth suppression | HCT116 beta-catenin knockout viability, CellTiter-Glo, 60 h; active compounds read low | viability, % at 10 µM | actives 1.5% (n = 140,000) | AID 818;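 active means viability at or under a set limit, the compound median less 4 SD, cut at about 6% in these data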
HCT116 PTEN-null: suppresses growth of cells with PTEN deletion; HCT116 PTEN-null viability, CellTiter-Glo, 60 h; active compounds read low; viability, % at 10 µM; actives 1.2% (n = 140,000);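 active means viability at or below a set limit, 4 SD under the median of all tested compounds, cut at about 3.7% in these data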;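 further: PTEN knockout HCT116 line with beta catenin targeted HCT116 as companion control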
ROMK mod: modulators of human ROMK potassium channel | actives 2% (n = 130,000) | Tet-inducible ROMK, thallium flux fluorescence; actives lie on both sides | B-score at 10 µM | P48048;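 active means signal ratio slope over the read window, or its plate-corrected B-score, at least 3 SD from the plate mean, either direction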;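 further: B-score of the F/F0 ratio slope over 7 to 12 s after thallium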
Target sequence (P48048 whole entry, looked up): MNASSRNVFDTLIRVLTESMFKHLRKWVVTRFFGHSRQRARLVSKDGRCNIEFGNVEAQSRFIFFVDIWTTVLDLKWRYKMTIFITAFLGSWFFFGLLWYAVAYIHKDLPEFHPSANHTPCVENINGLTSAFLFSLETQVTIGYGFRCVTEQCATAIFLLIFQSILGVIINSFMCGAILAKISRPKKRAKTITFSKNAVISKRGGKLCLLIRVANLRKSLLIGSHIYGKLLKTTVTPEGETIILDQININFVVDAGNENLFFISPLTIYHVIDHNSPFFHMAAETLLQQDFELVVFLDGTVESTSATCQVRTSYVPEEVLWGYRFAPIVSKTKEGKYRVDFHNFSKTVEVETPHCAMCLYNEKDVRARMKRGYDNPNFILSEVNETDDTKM
p97 ATPase inh: inhibitors of human p97 ATPase; inhibition, % at 8 µM; recombinant p97 ATPase, Kinase-Glo ATP luminescence, 3 h; actives 0.42% (n = 220,000); in the data active means inhibition above about 15%
Each line names hits and unclear results; the compound was inactive in the other large screens.

CC(C)c1cccc(C(C)C)c1OCCn1ccnc1	Lmaj promast 94.0
O=C(CNC(=O)c1cccc(Cl)c1)Nc1ccc(Br)cc1C(=O)c1ccccc1	Lmaj promast 59.0
Cc1ncc(CN2CCCC(C(=O)c3cccc(OC(C)C)c3)C2)s1 (stereo not given)	Lmaj promast 89.4 (no result: bCat KO growth, HCT116 PTEN-null)
O=C(c1ccc(N2CC3CC(C2)c2cccc(=O)n2C3)c([N+](=O)[O-])c1)N1CCCC1 (stereo not given)	none (no result: bCat KO growth, HCT116 PTEN-null)
CC(C)CN(CC(C)C)c1ccc(C=C2C(=O)NC(=S)NC2=O)cc1[N+](=O)[O-]	Lmaj promast 81.3 (no result: ROMK mod)
COc1cccc(C2=NOC(C(=O)N3CCC4(CC3)OCCO4)C2)c1 (stereo not given)	none (no result: INS promoter inh, ROMK mod)
COC(=O)C(O)(c1ccc(N(C)C(=O)c2ccc(Cl)c(Cl)c2)cc1)C(F)(F)F (stereo not given)	Lmaj promast 63.9 (no result: ROMK mod)
C[C@]12CCC(=O)C(O)=C1CC[C@@H]1[C@@H]2CC[C@]2(C)C(=O)CC[C@@H]12	none (no result: ROMK mod)
CCOc1ccc(Cl)cc1CNCCc1ccc(F)cc1	Lmaj promast 64.6 (no result: INS promoter inh, bCat KO growth, HCT116 PTEN-null, ROMK mod)
COc1ccc(Oc2cc(NC(=O)c3nn(C)cc3[N+](=O)[O-])cc([N+](=O)[O-])c2)cc1	bCat KO growth 1.6, HCT116 PTEN-null 1.4
CC1CCCCN1C(=O)c1ccc(N2CC3CC(C2)c2cccc(=O)n2C3)c([N+](=O)[O-])c1 (stereo not given)	Lmaj promast 64.6
Nc1c2c(nc3sc4c(c13)CCCC4)CCCCC2	Lmaj promast 77.0, bCat KO growth 4.1 (no result: ROMK mod)
CN1CCN2c3ccc(N)cc3CC3(C(=O)NC(=O)NC3=O)C2C1 (stereo not given)	none (no result: Lmaj promast, INS promoter inh, bCat KO growth, HCT116 PTEN-null)
CCCc1[nH]nc2c1C1(C(=O)N(CC(N)=O)c3ccccc31)C(C(=O)OC)=C(N)O2 (stereo not given)	none (no result: INS promoter inh, ROMK mod)
COc1c(C)cc(C(=O)C2CCCN(Cc3cnc(C)s3)C2)cc1C (stereo not given)	Lmaj promast 70.2 (no result: INS promoter inh, bCat KO growth, HCT116 PTEN-null)
O=C(CCc1nc(-c2ccccc2F)no1)N1CCC2(CC1)OCCO2	none (no result: ROMK mod)
O=C(c1ccc(N2CC3CC(C2)c2cccc(=O)n2C3)c([N+](=O)[O-])c1)N1CCCCC1 (stereo not given)	Lmaj promast 54.9
CCOC(=O)N(C)c1ccc(C(O)(C(=O)OC)C(F)(F)F)cc1 (stereo not given)	Lmaj promast 92.6
CCN(CC)c1ccc(C=C2C(=O)NC(=S)NC2=O)cc1	none (no result: Lmaj promast, INS promoter inh, bCat KO growth, HCT116 PTEN-null, ROMK mod)
O=C1NC(=O)N(CCc2ccc(F)cc2)C(=O)/C1=C\C=C\c1ccccc1	Lmaj promast 100.5 (no result: bCat KO growth, HCT116 PTEN-null)
CCCc1[nH]nc2c1C1(C(=O)N(Cc3ccccc3)c3ccccc31)C(C(=O)OC)=C(N)O2 (stereo not given)	Lmaj promast 81.7 (no result: ROMK mod)
Cc1cc(C)nc(NC2=NCCS2)n1	none (no result: ROMK mod)
O=C(CNC(=O)c1ccc(Cl)cc1)Nc1ccc(Br)cc1C(=O)c1ccccc1	none
CCOC(=O)C(O)(c1ccc(N(C)C(=O)c2ccc(Cl)c(Cl)c2)cc1)C(F)(F)F (stereo not given)	Lmaj promast 97.2 (no result: ROMK mod)
CC(=NCc1cccnc1)c1c(O)n(-c2ccccc2C)c(=O)[nH]c1=O	none
CN(C)c1ccc2c(c1)N=C(c1ccco1)OP2(=S)N1CCOCC1 (stereo not given)	none (no result: INS promoter inh, ROMK mod)
CC(=O)c1cccc(OCC(O)CN2CC=C(c3ccccc3)CC2)c1 (stereo not given)	Lmaj promast 93.7
COc1c(C)cc(C(=O)C2CCCN(Cc3ccccn3)C2)cc1C (stereo not given)	Lmaj promast 99.9 (no result: bCat KO growth, HCT116 PTEN-null)
CSc1ccc(CNC(C)C(O)c2ccccc2)cc1 (stereo not given)	Lmaj promast 84.3 (no result: INS promoter inh, bCat KO growth, HCT116 PTEN-null)
Nc1c2c(nc3sc4c(c13)CCCC4)CCCC2	Lmaj promast 92.1 (no result: INS promoter inh, bCat KO growth, HCT116 PTEN-null)
CCN1CCN(c2nc3c(c(=O)[nH]2)CCCC3)CC1	none (no result: INS promoter inh)
COc1cc(CN2CCN(c3cc(C)ccc3C)CC2)ccc1O	none (no result: ROMK mod)
COc1ccc(F)cc1C(=O)C1CCCN(Cc2cnc(C)s2)C1 (stereo not given)	none (no result: INS promoter inh, bCat KO growth, HCT116 PTEN-null)
CCCn1c(C)cc(C=O)c1C	none (no result: INS promoter inh, bCat KO growth, HCT116 PTEN-null)
O=C1NC(=O)N(Cc2ccccc2)C(=O)/C1=C\C=C\c1ccco1	Lmaj promast 76.6 (no result: INS promoter inh, bCat KO growth, HCT116 PTEN-null)
COc1ccc(-n2c(O)c(C(C)=NCCN3CCNCC3)c(=O)[nH]c2=O)cc1	none (no result: INS promoter inh)
C=CCN1C(=O)NC(=O)/C(=C/c2ccc(OC)c(CSc3ccccn3)c2)C1=O	none (no result: ROMK mod)
Cc1ccc(S(=O)(=O)N(C)CCCC(=O)N2CCN(c3ccccn3)CC2)cc1	Lmaj promast 89.6 (no result: ROMK mod)
CCN(CC)CCN=Cc1c(O)n(Cc2ccccc2)c(=O)[nH]c1=O	none (no result: HCT116 PTEN-null)
O=C(Nc1ccc(Cl)cc1C(=O)c1ccccc1)c1ccccc1	Lmaj promast 68.9 (no result: ROMK mod)
COc1ccc(CCNCc2sccc2C)cc1OC	none (no result: INS promoter inh, bCat KO growth, HCT116 PTEN-null, ROMK mod)
COc1cccc(C(=O)C2CCCN(Cc3ccccn3)C2)c1 (stereo not given)	none (no result: INS promoter inh, bCat KO growth, HCT116 PTEN-null)
CC(C)CN(CC(C)C)C(=O)C1C2c3ccccc3C(c3ccccc32)C1C(=O)O (stereo not given)	none (no result: INS promoter inh, bCat KO growth, HCT116 PTEN-null)
Cc1ccc(-c2nc(N(C)C3CCN(C)CC3)c3ccccc3n2)cc1	Lmaj promast 99.0, bCat KO growth 1.4, HCT116 PTEN-null 1.4
Cc1cccc(-n2c(O)c(C=Nc3ccc(S(N)(=O)=O)cc3)c(=O)[nH]c2=O)c1	none (no result: bCat KO growth, HCT116 PTEN-null)
NS(=O)(=O)c1ccc(N=Cc2c(O)n(C3CCCCC3)c(=O)n(C3CCCCC3)c2=O)cc1	Lmaj promast 65.3 (no result: INS promoter inh, HCT116 PTEN-null, ROMK mod)
COC(=O)C(O)(c1ccc(N(C)C)cc1)C(F)(F)F (stereo not given)	none (no result: bCat KO growth, HCT116 PTEN-null)
O=C1NC(=O)C2(Cc3ccccc3N3CCOCC32)C(=O)N1c1ccccc1 (stereo not given)	Lmaj promast 91.5
CCCc1nc2ccccc2c(=O)n1-c1ccc(O)cc1	none (no result: INS promoter inh, bCat KO growth, HCT116 PTEN-null)
COC(=O)C(O)(c1ccc(NC(=S)NC(=O)c2ccccc2)cc1)C(F)(F)F (stereo not given)	none (no result: INS promoter inh)
CSc1ncc(Cl)c(C(=O)O)n1 (tested in a mixture with another compound)	none
CCn1ccnc1CN1CCCC(C(=O)c2cccc(C(F)(F)F)c2)C1 (stereo not given)	none (no result: INS promoter inh, bCat KO growth, HCT116 PTEN-null)
O=C(Cn1cnc2sc3c(c2c1=O)CCCC3)NCCCC(=O)N1CCC2(CC1)OCCO2	none
C=CCN1C(=O)NC(=O)/C(=C/C=C/c2ccccc2)C1=O	Lmaj promast 99.5 (no result: INS promoter inh, bCat KO growth, HCT116 PTEN-null)
COC(=O)C(O)(c1ccc(N(C)C(=O)c2cccs2)cc1)C(F)(F)F (stereo not given)	Lmaj promast 97.0 (no result: bCat KO growth, HCT116 PTEN-null)
CN1CSC(=S)N(C)C1	INS promoter inh 67.9
CC1(C)CSC(=NCc2ccccc2)N1	none (no result: INS promoter inh, bCat KO growth, HCT116 PTEN-null)
CCSc1nnc([C@@H](N)Cc2ccccc2)o1	none (no result: ROMK mod)
Cc1cc(Br)c(NC(=O)CN2CC=C(c3ccccc3)CC2)c(Br)c1	none (no result: bCat KO growth, HCT116 PTEN-null)
CCOC(=O)C(O)(c1ccc(NC(=O)c2ccc(Cl)c(Cl)c2)cc1)C(F)(F)F (stereo not given)	none (no result: Lmaj promast, INS promoter inh, bCat KO growth, HCT116 PTEN-null)
Cn1c(O)c(C(=N)COc2cccc(Cl)c2)c(=O)n(C)c1=O	none (no result: INS promoter inh, ROMK mod)
CN(C)c1ccc(/C=C/C=C2/C(=O)NC(=O)N(c3ccccc3)C2=O)cc1	Lmaj promast 96.4 (no result: INS promoter inh, bCat KO growth, HCT116 PTEN-null, ROMK mod)
